# Source: PubChem (National Center for Advancing Translational Sciences (NCATS))
# BAZ2B block = blocks human BAZ2B; Q9UIF8; AlphaScreen BAZ2B-H3K14Ac peptide displacement; Potency, µM (doses to about 114 µM), for the others: at the highest dose activity change, negative = inhibition, usual class: inhibitors; actives 4.4% (n = 360,000); AID 504333; also: % is scaled to controls: 0 for no effect and ±100 for the full control effect; nearly all actives have a fitted effect of over 60% in size
#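 Multi-concentration screen (max 110 uM) measuring displacement of acetylated histone H3 peptide from BAZ2B by AlphaScreen, using 50 nM protein, 50 nM peptide and 10 ug/mL streptavidin donor plus Ni-chelate acceptor beads.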
# G9a block = G9a (human) methyltransferase inhibition; actives 8.8% (n = 350,000); Potency, µM (top dose mostly 102 µM), for the others: at the highest dose activity, negative = inhibition, hits mostly inhibitors; G9a H3K9 monomethylation, AlphaScreen, 2 h; Q96KQ7; also: % is scaled to controls: 0 for no effect and ±100 for the full control effect; nearly all actives have a fitted effect of over 75% in size
#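 Step 1: enzyme (final 20 nM) with compound, 15 min RT. Step 2: substrate peptide 500 nM and SAM 20 uM, 2 h RT. Step 3: anti-H3K9me1 antibody and AlphaScreen beads, 10 min, then plate read.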
# Sfp PPTase inh = inhibitors of Bacillus subtilis Sfp phosphopantetheinyl transferase. Biochemical Sfp PPTase activity, qHTS. Potency, µM, for inactives: largest response in the series, negative = inhibition, most hits filed as inhibitors. actives 3.5% (n = 310,000). AID 1490;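 also: the enzyme is Sfp with the accession as filed and its product quenches rhodamine fluorescence; 0% = enzyme reaction without inhibitor and -100% = no enzyme wells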
#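 Step 1, compound plus 15 nM Sfp-PPTase, 15 min, room temperature. Step 2, add rhodamine-CoA (5 uM) and BHQ-2-YbbR (12.5 uM). Step 3, read 525/598 nm fluorescence at 0 and 30 min.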
# JMJD2A Tudor = JMJD2A Tudor domain (human) inhibition | AlphaScreen JMJD2A-Tudor / H3K4me3 peptide binding | O75164 | Potency, µM (top dose mostly 114 µM), for inactives: at the top dose activity change, negative = inhibition, hits mostly inhibitors | actives 4.4% (n = 390,000); also: % is scaled to controls: 0 for no effect and ±100 for the full control effect; nearly all actives have a fitted effect of over 50% in size
# HP1b chromo inh = blocks HP1-beta chromodomain binding to methylated histone tails | AlphaScreen HP1-beta / biotin-H3K9me3 peptide binding | Potency, µM (doses to about 114 µM), without a hit: at the top dose activity change, negative = inhibition, most hits filed as inhibitors | actives 0.56% (n = 390,000) | AID 540317; also: nearly all actives have a fitted effect of over 70% in size
#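 HP1-beta protein (50 nM final) preincubated 30 min at room temperature with biotinylated H3(1-18)K9me3 peptide (50 nM) in PBS pH 7.4, 0.01% Tween-20, then compound added for 30 min. AlphaScreen streptavidin donor/nickel chelate acceptor beads (10 ug/mL final), 30 min dark, luminescence read.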
# PLK1 PBD block = inhibitors of human PLK1 polo-box domain binding. P53350. Plk1 PBD binding of FITC phosphopeptide, fluorescence polarization. Potency, µM, inactives show max response, negative = inhibition, actives largely listed as inhibitors. actives 2.8% (n = 360,000). AID 720504; also: series mostly up to about 57 µM; % is scaled to controls: 0 for no effect and ±100 for the full control effect; nearly all actives have a fitted effect of over 65% in size
# * hit, by the source's call; ? = inconclusive; / = no result given; ! = not active in a repeat; [ ] = another dose, or the depositor's remark. Shown are actives, neighbours in structure and some others; about 12% of the full set was active somewhere. Calls follow the shape of the dose curve; as a rule, active = well fitted curve in the direction sought with a large enough effect; inconclusive = small, poorly fitted or top-dose-only effect, or another doubt; inactive = no such curve, though single readings can be large; an effect the other way counts as inactive or inconclusive. Potency is read from the fitted curve at half-maximal effect.
SMILES,BAZ2B block,G9a block,Sfp PPTase inh,JMJD2A Tudor,HP1b chromo inh,PLK1 PBD block
COc1cccc(/C=N/NC(=O)c2ccc(COc3ccc(Cl)cc3Cl)o2)c1,-9%,43%,0.79µM*,-13%,40%,-5%
O=C(COC(=O)c1cnccn1)NCc1ccc2c(c1)OCO2,-3%,-3%,16%,-3%,38%,0%
COc1ccc(S(=O)(=O)Nc2nnc(C(C)C)s2)cc1,8%,?,-5%,?,-3%,?
Cc1ccc(C2CC(=O)Oc3ccc(C(C)(C)C)cc32)cc1 (stereo unspecified),/,78%,2%,/,/,/
COc1ccccc1CNc1nc(C)c(C(C)=O)s1,?,11µM*,?,-23%,-19%,15µM*
COC(=O)C1=C(C)N=C2SC(C#N)=C(N)N2C1c1cc(OC)c(OC)c(OC)c1 (stereo unspecified),-1%,-1%,3%,-20%,9%,-10%
O=C(c1cc(-c2ccncc2)nc2ccccc12)N1CCCC(C(F)(F)F)C1 (stereo unspecified),/,/,/,/,/,-14%
COc1ccccc1N1CCN(c2nc3ccccc3nc2C(C#N)C(=O)OC(C)C)CC1 (stereo unspecified),?,14µM*,-3%,?,-19%,2%
C=C(C)C(=O)Nc1nnc(-c2cccs2)s1,6%,9%[59 µM],-3%,1%,37%,1%
COc1ccc(/C=N/NC(=O)c2ccccc2F)cc1CN1CCN(c2ccc(F)cc2)CC1,50µM*,-51%[59 µM],3%,-25%,-18%,-4%
O=C1c2ccccc2C(=O)N1Nc1ccccc1,8%,0%[0.0925 µM],2%,-10%,27%,-17%
O=S(=O)(O)c1cccc2cccc(Nc3ccccc3)c12,/,/,/,50µM*,16%,15µM*
CNC(=S)N/N=C(\C)c1ccc2c(c1)OCCO2,?,-12%[59 µM],50µM*,-6%,-1%,-3%
CC(=O)O[C@@H]1[C@@H](O)CN[C@@H]1Cc1ccccc1,/,/,-9%,-16%,7%,/
CCOC(=O)c1c(C)[nH]c(C)c1S(=O)(=O)N1CCC(C(=O)N2CCN(c3cccc(C)c3)C(C)C2)CC1 (stereo unspecified),79µM*,-28%[59 µM],/,?,15%,/
O=C(COc1ccccc1F)Nc1ccc(N2CCOCC2)cc1N1CCOCC1,-9%,?,/,-11%,28%,4%
CCOC(=O)C1=C(CSc2nc3ccccc3s2)NC(=O)NC1c1cc(C)ccc1C (stereo unspecified),7%,14%[59 µM],7%,-23%,23%,-5%
CCOC(=O)N(C)c1c(CC)nc2c(OCc3ccc(F)cc3)cccn12,/,/,/,/,/,-2%
COc1cc(-c2nc3n(n2)C(c2ccc(F)cc2)C(C(N)=O)=C(C)N3)cc(OC)c1OC (stereo unspecified),2%,-36%[59 µM],/,-1%,34%,/
COc1ccc(C(=O)N/C(=C\c2cn(S(=O)(=O)N(C)C)c3ccccc23)C(=O)NCCCn2ccnc2)cc1,32µM*,1%,13%,?,22%,-6%
COC(=O)c1cccc(N/C=C(\[N+](=O)[O-])S(=O)(=O)c2ccccc2)c1,4%,22%,-5%,-22%,18%,-27%
CCOC(=O)c1[nH]c(C)c(/C(O)=C2\C(=O)C(=O)N(CCN(C)C)C2c2ccco2)c1C (stereo unspecified),-36%,-41%[12.7 µM],0%,?,23%,-1%
CCN(CC)C(=O)c1cccc2nc3ccccc3nc12,-2%,0%,15%,79µM*,-7%,?
Cc1c(C)n(CC(O)CN2CCCCCC2)c2ccccc12 (stereo unspecified),?,35µM*,10%,?,-8%,-6%
CC(C)NC(=O)NC(=O)COC(=O)c1cccc(S(=O)(=O)N2CCCCC2)c1,6%,?,-21%,-7%,34%,0%
SMILES,BAZ2B block,G9a block,Sfp PPTase inh,JMJD2A Tudor,HP1b chromo inh,PLK1 PBD block
C[C@H](NC(=O)[C@@H](Cc1c[nH]c2ccccc12)NC(=O)[C@@H](N)Cc1cnc[nH]1)C(=O)N[C@@H](Cc1c[nH]c2ccccc12)C(=O)N[C@H](Cc1ccccc1)C(=O)N[C@@H](CCCCN)C(N)=O,/,/,22%,/,/,/
CC(=O)c1ccc(NS(=O)(=O)c2cccc(S(=O)(=O)c3ccc(Cl)cc3)c2)cc1,-22%,-1%[59 µM],/,-26%,11%,/
O=[N+]([O-])c1ccccc1/C=C/c1ccc2ccccc2n1,?,/,-11%,40µM*,-12%,27µM*
O=C(NN=C1C2CC3CC1CC(Cl)(C3)C2)c1cccs1,-2%,-47%,-6%,-9%,24%,-2%
COc1cc(OC)c(OC)cc1/C=N/NC(=S)NCCN1CCOCC1,-33%,-23%,-83%,-17%,13%,-3%
Cn1c2ccccc2c(=O)c2c(=O)n(-c3ccc(F)cc3)c(-c3cccs3)nc21,-3%,/,-4%,-22%,22%,-23%
O=C(Cc1nc(-c2ccc(Br)s2)cs1)NCCN1CCOCC1,4%,-1%[12.7 µM],50µM*,-20%,-2%,-8%
O=[N+]([O-])c1ccc2nc(NS(=O)(=O)c3ccc(F)cc3)sc2c1,-11%,79µM*,-3%,-20%,16%,?
Cc1nc(N2CCN(S(=O)(=O)c3ccccc3C#N)CC2)c2c(-c3ccccc3)csc2n1,6%,4%[12.7 µM],/,-6%,33%,-6%
CCOc1ccc(C(=O)C(C)OC(=O)C2CCN(c3ccc(C(F)(F)F)cn3)CC2)cc1 (stereo unspecified),16%,56µM*,/,26%,68%,-1%
O=C1CCC[C@@H]2[C@H](Cc3ccccc3)[C@@H](O)C[C@@H]3CCN1[C@@H]32,/,/,/,-6%,41%,3%
NC1(C(=O)O)C[C@H](C(=O)O)[C@H](C(=O)O)C1 (stereo partly specified),/,26%[59 µM],50µM*!,/,/,/
Cn1c(N)c(C(=O)COC(=O)[C@H](Cc2ccccc2)N2C(=O)c3ccccc3C2=O)c(=O)n(C)c1=O,-9%,1%,-6%,-26%,19%,-5%
CC(C)[C@@H](N)C(=O)N/N=C/c1ccc2nccnc2c1,?,5.6µM*,-22%,-6%,33%,5%
CC1CCN=C(N)S1 (stereo unspecified),/,3.2µM*,/,-18%,21%,-12%
CCc1ccc(-n2c(CCC(=O)O)ccc2-c2cccs2)cc1,?,10µM*,/,?,?,/
COc1ccc(OCc2nn3c(-c4ccco4)nnc3s2)cc1,-37%,?,-6%,-25%,6%,-11%
Cc1nc2ccccc2n1Cc1n[nH]c(=S)n1-c1ccc(Cl)cc1,2%,?,1%,-7%,46%,-16%
Cc1ccc(C(=O)NC(=S)NCC2CCCO2)cc1Br (stereo unspecified),?,45µM*,-1%,-19%,6%,1%
O=C(N/N=C/C=C/c1ccco1)c1cnccn1,14%,45µM*,10µM*,50µM*,7%,-11%
CNc1nc(-c2ccccn2)nnc1-c1ccccc1,0.89µM*,2%[12.7 µM],63µM*,5.6µM*,30%,-9%
